# Measurements as given in ChEMBL document CHEMBL4513216, “Probing the Open Global Health Chemical Diversity Library for Multistage-Active Starting Points for Next-Generation Antimalarials” (ACS Infect Dis, 2020).
# The campaign covered roughly 69,000 compounds. About 8,600 (12%) showed an effect of 50% or more. Only a selection was taken, and strong results are over-represented in it overall.
# Tested on: Plasmodium berghei
# Assay: Screen against P. berghei liver stage (PbLuc), transformed with Luciferase, at 10uM
# Type: functional, HepG2
# Details: tested at 10 uM
row,SMILES,INHIBITION
1,Cc1ccc(N2CCCC(NCCS(C)(=O)=O)C2)nn1 (stereo unspecified),64.4%
2,Cc1cc(C(=O)NCc2cccnc2N2CCCC(O)C2)[nH]n1 (stereo unspecified),34.5%
3,O=C(N[C@@H]1CCC[C@@H](n2ccnc2)[C@@H]1O)c1ccc2c(c1)CCCC2,38.2%
4,COc1ccc(C2SCC(=O)Nc3n[nH]cc32)c(OC)c1OC (stereo unspecified),32.5%
5,NC1CCC(CN2CCCn3nc(CNC(=O)C4CCC4)cc3C2)CC1 (stereo unspecified),18.4%
6,Cc1cc(F)ccc1CNCc1cccc(C(=O)N2CCCC2)c1,7.67%
7,Cc1noc(C)c1C(=O)NCc1ccc(N2CCCCCC2)nc1,25.6%
8,Cn1ncc2c(N3CCN(C(=O)c4ccsc4)CC3)ncnc21,21.6%
9,CCn1cc(C(=O)N2CCOCC2)cn1,-60.9%
10,O=C(NCc1ccccn1)C1CN(c2nc3ccccc3s2)CCN1 (stereo unspecified),58.2%
11,C=C(C)CN1CCC(NC(=O)NCCc2cccc(C(N)=O)c2)CC1,57.3%
12,Cc1ccc2c(n1)N(C)CCN(C(=O)C1CC1)C2,7.84%
13,OCCOCc1n[nH]c2c1CN(Cc1cccs1)C2,58.5%
14,COc1ccc(OCCN(C)c2cc(C)nc(N)n2)cc1,45.4%
15,Cc1cnn(C(C)C(=O)NCC2CCN(c3cnn(C)c(=O)c3)CC2)c1 (stereo unspecified),-9.08%
16,CC(C)(C)c1nnc2n1C(C(=O)N1CCN(c3ncccn3)CC1)CC2 (stereo unspecified),14.3%
17,CNC(=O)C1CCN(c2nccc(CCC(F)(F)F)n2)C1 (stereo unspecified),50.1%
18,COCCn1nc(C(=O)N2CCN(C)CC2C)ccc1=O (stereo unspecified),58.7%
19,Cc1noc([C@H]2C[C@@H]3CCN(CC4CC4)C[C@H]3O2)n1,-5.29%
20,CCN1C(=O)C2(CCOCC2)c2cc(NC(=O)c3cnccn3)ccc21,-28.8%
21,O=C(NC1CC1)N1C[C@H]2CN(Cc3cccc(F)c3)C(=O)[C@H]2C1,60.2%
22,COc1ccc(Br)cc1SCCCS(C)(=O)=O,12.8%
23,Cc1ccc(O[C@@H]2C[C@H]3CN(Cc4nccn4C)CCN3C2)cc1,-15.7%
24,O=C(NCCn1ccnc1)NCC(c1ccco1)N1CCCC1 (stereo unspecified),-14%

row,SMILES,INHIBITION
1,Cc1nn(C)c(N2CCOCC2)c1CNCc1ccc2c(c1)OCO2,7.67%
2,CC(Cn1cccn1)NCC(=O)NC1CCOCC1 (stereo unspecified),5.2%
3,CCCc1noc(CS(=O)(=O)CC(=O)NC(C)CCC)n1 (stereo unspecified),58.3%
4,CN(C)C(=O)CCC[S+]([O-])Cc1ccc(Cl)c(Cl)c1 (stereo unspecified),57.3%
5,N#CC1(NC(=O)c2ccc(-c3nc(C4CC4)n[nH]3)cc2)CC1,8.38%
6,N#Cc1ccc(S(=O)(=O)NC(=O)COc2ccc3c(c2)CCC3)cc1,29.25%
7,CC(=O)N1CC2(CCNCC2)c2cc(Cl)ccc21,14.9%
8,Cc1csc(CN2C[C@@H]3CN(C)CCO[C@@H]3C2)n1,57.5%
9,CC1(C)CN(Cc2ccncc2)CCS1(=O)=O,21.9%
10,CN1CCCC1c1ccnc2nccn12 (stereo unspecified),19.9%
11,COCCN1C(=O)[C@@H]2CC[C@H]1CN(S(=O)(=O)c1ccc(C#N)cc1)C2,39.1%
12,CCc1noc(C(C)N2CCN(CCOCC(F)(F)F)CC2)n1 (stereo unspecified),-5.545%
13,CC(=O)N1CCc2c(nc(N(C)C)nc2NC(C)Cc2cccs2)C1 (stereo unspecified),78.6%
14,CCc1nc(N)nc(NCCC(=O)NC2CCCCC2)c1C,41.5%
15,Cc1cc(C2CCCN(C(=O)c3ccc(OCC4CC4)nc3)C2)n[nH]1 (stereo unspecified),20.4%
16,CNCC(=O)Nc1cccc(-c2cnc(NCCO)nc2)c1,23.4%
17,CC(C)Cc1cc(NC(=O)c2ccc3[nH]nnc3c2)n(C)n1,1.45%
18,O=C(Nc1cc(F)ccc1OCC1CCCO1)N1CCCC1 (stereo unspecified),17.8%
19,O=C1NC2(CCNCC2)CC1c1ccncc1 (stereo unspecified),33.4%
20,COc1ccccc1C(=O)Nc1ccc(OC2CCN(C)CC2)cc1,-25.6%
21,c1ccc(CN2CCOC3CNCC[C@H]32)cc1 (stereo partly specified),55.5%
22,O=C(Nc1ccccc1)N1CCn2c(nnc2C2CCCN2)C1 (stereo unspecified),46.6%
23,Cc1nc(C)c(CN2CCC(N(C)Cc3nnc(C4CC4)o3)C2)s1 (stereo unspecified),-21.9%
24,Cc1cccc(N2CCC(N3CCC4(CN(C)C(=O)O4)C3)CC2)c1C (stereo unspecified),64.4%

row,SMILES,INHIBITION
1,CCn1c(CN(C)C(=O)c2ccc(N(C)C)nc2)nc2ccccc21,-17.4%
2,COc1ccc(C2=Nn3c(CCN)nnc3-c3ccccc3C2)cc1,21.7%
3,Cc1nc(-c2c(C)noc2C)cc(C2CCN(CC(=O)N(C)C)CC2)n1,13.8%
4,COC(=O)CNC(=O)c1cc(-c2ccccc2)nc2ncnn12,28.2%
5,CN(Cc1ccccc1)c1ncccc1CNC1CN2CCC1CC2 (stereo unspecified),62.6%
6,COCCN1C(=O)CCC12CCN(C(=O)NC(C)C)CC2,-38.4%
7,Cc1cc(CN2CCN(CC(O)c3ccc4c(c3)OCO4)CC2)no1 (stereo unspecified),-1.14%
8,O=S(=O)(Cc1ccccc1)c1nnc(N2CCOCC2)s1,0%
9,Cc1cc(C)cc(NS(=O)(=O)c2cc3c(c(C(=O)O)c2)OCCO3)c1,57.2%
10,CNS(=O)(=O)CC(=O)N1CCC(c2cc3ccccc3[nH]2)CC1,18.6%
11,CCCc1nc(C)cc(N2CCNC(C(=O)Nc3ccc(C)nc3)C2)n1 (stereo unspecified),46.1%
12,Cc1ncc(CNC(=O)N(C)Cc2ccc([S+](C)[O-])cc2)s1 (stereo unspecified),40.5%
13,O=C1CCC(=O)N1CCN1CCN(c2cc(F)ccc2F)CC1,79.1%
14,CC(C)(C)n1nnnc1CN(Cc1ccccc1)Cc1ccc(Cl)cc1,81.4%
15,Cc1cccc(COC[C@@]23CCC[C@@H]2CN(S(=O)(=O)N(C)C)C3)n1,52.6%
16,Cc1cc(C)n(-c2cncc(NCCNC(=O)C3CCCC3)n2)n1,45.2%
17,Cc1cn(CC(=O)Nc2cc(C(C)(C)C)nn2C)cn1,16.9%
18,CCc1cccc(N2CCC(NC(=O)C3CCC3)CC2)c1,64.7%
19,CC1CCCN(CCNC(=O)c2ccn(-c3cccc(F)c3)n2)C1 (stereo unspecified),51.1%
20,CCc1noc(CS(=O)(=O)CC=C(C)C)n1,21.9%
21,O=C(O)c1cc(S(=O)(=O)Nc2ccccc2)cc2c1OCCO2,31.8%
22,O=C(c1ccco1)N1C[C@@H]2OCCN(CCN3CCCC3)[C@@H]2C1,23.3%
23,COCC1c2c(cnn2CC2CC2)CCN1Cc1nccs1 (stereo unspecified),7.11%
24,Cc1ccc(N2CCCC(NCCCS(C)(=O)=O)C2)nn1 (stereo unspecified),14.9%

row,SMILES,INHIBITION
1,Cc1ccc(CNC(=O)CN2CCN(CC(O)c3ccco3)CC2)cc1 (stereo unspecified),-1.58%
2,CNC(=O)c1cccnc1NCc1ccc(-n2cccn2)cc1,26.4%
3,CCn1c(CN2CCN(C(=O)C3CCC3)CC2)nc2c(F)cccc21,18.04%
4,c1cc(C2CN(C3CCCCC3)C2)n[nH]1,15.92%
5,CCNC(=O)c1ccc(NC2CCOC3(CCCCC3)C2)nn1 (stereo unspecified),-9.82%
6,CC1CCN(C(=O)C(C)Oc2ccc3c(c2)OCO3)CC1 (stereo unspecified),-20.5%
7,CCC(O)CN1CCN(C(=O)c2cnc3n[nH]c(C)c3c2)CC1 (stereo unspecified),12.7%
8,O=C(c1cccnc1)N1CCCC2(CCN(c3ccsc3)C2=O)C1 (stereo unspecified),-33.7%
9,CCc1cnc(N2CC[C@@H]3CN(CCC(C)C)S(=O)(=O)[C@@H]3CC2)nc1,-23.7%
10,Cc1cccc(N(CCC(N)=O)C(=O)c2cnccn2)c1,12.9%
11,CCN(CC)c1ccc2ccc(C(=O)O)cn12,39.3%
12,CN(Cc1ccncc1)C(=O)CCNS(=O)(=O)c1cccnc1,20.9%
13,Cn1nccc1-c1nnn2c1COC(CNCc1nccs1)C2 (stereo unspecified),38.3%
14,COCCN1CCn2c(CN(C)C(C)C)cnc2C1,-8.28%
15,CN1CCC(N2CCC(CN(Cc3ccncc3)C3CCC3)CC2)CC1,53.8%
16,C=Cc1ccc(C(=O)N2CCCC(Nc3ccc(F)c(F)c3)C2)cc1 (stereo unspecified),37.1%
17,CC(C)CNC(=O)[C@H]1CCS(=O)(=O)[C@@H]2CN(c3ncccn3)C[C@H]12,35.8%
18,Cc1cc(CN2C[C@@H]3COC[C@@H](C(=O)N4CCCCO4)[C@@H]3C2)no1,34.6%
19,O=C(c1ccc2[nH]ccc2c1)N1CC[C@@H]2CN(CC3CC3)CCO[C@@H]2C1,60.2%
20,O=C1CC[C@@H](CN(Cc2ccncc2)Cc2nc(CC3CC3)no2)N1,36.6%
21,CC(=O)Nc1ccc(Oc2cccc(CN3CCCC3)c2)cc1,27.9%
22,Oc1cc(-c2nccs2)nc(C2CCN(Cc3cccs3)CC2)n1,2.55%
23,Cc1cc(N2CCC(N(C)Cc3cc(=O)c(O)co3)CC2)nc(C)n1,28.7%
24,Cc1cc(C(=O)N2CCC(c3nnc(Cn4ccnc4)n3C)CC2)cs1,-40.5%

row,SMILES,INHIBITION
1,CCNC(=O)[C@@H]1CCCN1C(=O)c1cccc(CCC(C)(C)O)c1,-26.8%
2,CN(C)C(=O)c1cc(-c2ccc(S(C)(=O)=O)cc2)c2cnn(C)c2n1,25.9%
3,COc1ccccc1C(C)(C)NC(=O)NC1CCC(O)CC1 (stereo unspecified),-30.3%
4,Cc1cc(C)cc(NCCC(=O)NC2CCN(C(=O)C3CC3)CC2)c1,-18.3%
5,CN(C(=O)c1ccc2c(c1)nc(N1CC[C@H](O)C1)n2C)C1CCSCC1,-1.04%
6,CC(C)CCC(=O)NCCc1ccn(-c2ccccc2)n1,5.7%
7,Cc1ccc(C(=O)Cc2c(Cl)nc3n(C)c(=O)n(C)c(=O)n23)cc1,85%
8,CC(C)NC(=O)N1CC[C@@H]2CN(Cc3ccccc3)S(=O)(=O)[C@@H]2CC1,31.8%
9,Cc1nc(N(C)C)nc(C)c1NS(=O)(=O)c1ccc(F)cc1F,-7.81%
10,COc1ccnc(NC(=O)c2cscc2C)c1,-28.3%
11,COc1ccc(Cl)cc1S(=O)(=O)N1C[C@H]2CC[C@@H](C1)N(C)C2=O,48.9%
12,COC1CCN(c2ccc(F)cc2CN(C)S(C)(=O)=O)CC1,4.52%
13,Cc1nc(C2CCCN2C(=O)Cc2cccc(F)c2)nc(O)c1C (stereo unspecified),11.1%
14,COc1ccc2c(C)c(C(=O)NC3CCCOC3)oc2c1 (stereo unspecified),60.9%
15,Cc1ccc(-c2nnc(CNCCn3cc(C)cn3)o2)cc1,14.4%
16,COc1ccccc1C(C)(C)NC(=O)Nc1ccc(F)c(C(N)=O)c1,-16.9%
17,CN[C@@H]1CCC[C@@H](Oc2ccccc2Oc2ccc(C)cc2)[C@@H]1O,60.2%
18,c1ccc(-c2noc(CN3CCC(c4ccn[nH]4)CC3)n2)cc1,35.1%
19,NC(=O)c1cnc(NC2CC2)nc1CCNC(=O)Cc1ccccc1,-50.3%
20,COCCC(=O)N1CCC2(COCc3cnc(-c4ccccc4)nc32)C1 (stereo unspecified),16.5%
